Test [1] is described as follows: NCI Yeast Anticancer Drug Screen. Data for the rad50 strain (AID 155).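 Note: 0% = growth of vehicle-only cultures of the same strain.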 The note with it: S. cerevisiae rad50 strain growth inhibition; at 50.0 µM; hits give high values. The gist of the method: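 Yeast carrying a defined DNA repair defect were exposed to test compounds, and growth was compared with vehicle-treated controls to give percent inhibition.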
Test [2] in a line: NCI Yeast Anticancer Drug Screen. Data for the mec2-1 strain (AID 157). As to conditions: S. cerevisiae mec2-1 strain, at 50.0 µM, hits give high values. The gist of the method:
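Yeast mec2-1 mutant treated with compound. Readout: growth inhibition vs vehicle controls.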

Test [3] is described as follows: NCI Yeast Anticancer Drug Screen. Data for the sgs1 mgt1 strain (AID 161).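 Note: 0% = growth of cultures given vehicle only.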 The note with it: S. cerevisiae sgs1 mgt1 strain, at 50.0 µM, hits give high values. The essentials: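 Genetically altered yeast, compound exposure, growth inhibition relative to vehicle.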
A short description of test [4]: NCI Yeast Anticancer Drug Screen. Data for the cln2 rad14 strain (AID 165).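 Note: 0% = growth equal to vehicle treated cultures.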 The note with it: S. cerevisiae cln2 rad14 strain, at 50.0 µM, hits give high values. The essentials: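 cln2 rad14 yeast strain; compound exposure; growth inhibition read vs vehicle controls.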
A short description of test [5]: NCI Yeast Anticancer Drug Screen. Data for the bub3 strain (AID 167). As to conditions: S. cerevisiae bub3 mutant strain, at 50.0 µM, hits give high values. The essentials: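 Compounds were applied to a genetically altered yeast strain carrying a cell-cycle control defect. Growth inhibition was scored against vehicle-treated controls.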
The nature of test [6]: NCI Yeast Anticancer Drug Screen. Data for the mlh1 rad18 strain (AID 175). As to conditions: S. cerevisiae mlh1 rad18 strain growth inhibition; at 50.0 µM; hits give high values. The essentials:
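Yeast w/ defined DNA-repair lesions; compound exposure; growth vs vehicle controls → % inhibition.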

Compounds without any hit were thinned out: in the full panel of roughly 79,000, 15% have a hit. Values without a mark were called inactive. Calls of active or inactive are those of the source. Cut-off read from the data, not from the text of the source: active = growth inhibition above about 70%; inactive = the rest.

For `CCC1([N+](=O)[O-])CC2C=CC1C2` (stereo not given), the growth inhibition is 2.2% in test [1]; -14.3% in test [2]; -26% in test [3]; -4.15% in test [4]; -21.7% in test [5]; -13.2% in test [6].

As for `CCOC(=O)C(C#N)(CCC#N)CCC#N`, the growth inhibition in test [1] is 26.3%; in test [2], 6.8%; in test [3] it was 9.05%; in test [4], -3.45%; in test [5] it was 9.4%; in test [6] it was 12.6%.

Take `CCNC(C(=O)O)C1CCCCC1` (stereo not given): the growth inhibition is -6.45% in test [1]; -2.95% in test [2]; -1.65% in test [3]; 8.5% in test [4]; -0.8% in test [5]; -1.25% in test [6].

In the case of `NC(=O)N/N=C/C1CCc2ccccc2C1` (stereo not given), the growth inhibition was 6.45% in test [1]; -10.4% in test [2]; -12.3% in test [3]; -6.2% in test [4]; -1.4% in test [5]; 1.5% in test [6].

Regarding `COc1ccc(-c2c(C#N)c(-c3ccccc3)n(NS(=O)(=O)c3ccccc3)c(=O)c2C#N)cc1`, the growth inhibition in test [1] is -0.05%; in test [2], 40.7%; in test [3], 30.4%; in test [4], 8.45%; in test [5], 32.6%; in test [6], 42.1%.

Regarding `S=C(NCc1ccc(Cl)c(Cl)c1)Nc1ccccc1`, the growth inhibition in test [1] was 98% (active); in test [2], 99.2% (active); in test [3], 99% (active); in test [4], 98.2% (active); in test [5] it was 97.3% (active); in test [6] it was 98% (active).

Consider `O=C(c1ccc(Cl)cc1)c1onc(-c2ccccc2)c1-c1ccccc1`, for which the growth inhibition in test [1] was -13.6%; in test [2], 0%; in test [3], -0.3%; in test [4] it was -43.9%; in test [5] it was -9.2%; in test [6], -3.05%.

As to `CCC(C)CNCCO` (stereo not given), the growth inhibition in test [1] was 24.6%; in test [2], -7.1%; in test [3], 5.7%; in test [4] it was 0.35%; in test [5] it was -6.25%; in test [6] it was 11.3%.

In the case of `S=C1NC=CC(S)N1` (stereo not given), the growth inhibition in test [1] was -3.3%; in test [2], 5.95%; in test [3], 6.6%; in test [4], 10.3%; in test [5], 11.2%; in test [6], -1.35%.

With `O=C1OC(c2ccccc2)(c2ccccc2)CC1c1ccccc1` (stereo not given), the growth inhibition was 9.05% in test [1]; 7.5% in test [2]; 12.8% in test [3]; -44% in test [4]; -4.25% in test [5]; 20.7% in test [6].

Take `ClCCCOc1ccccc1`: the growth inhibition in test [1] is 21.5%; in test [2], 23.2%; in test [3], 22.6%; in test [4], 8.55%; in test [5], -5.25%; in test [6] it was 11.6%.

`Cc1nc(C(=O)N=C(N)N)c(N)nc1-c1ccccc1`: the growth inhibition is -22.6% in test [1]; -4.3% in test [2]; -7.7% in test [3]; -28.2% in test [4]; -4.8% in test [5]; -4% in test [6].

Regarding `Cc1ccc(CCCC(=O)O)c2ccc3ccccc3c12`, the growth inhibition in test [1] is 4.15%; in test [2] it was 2.4%; in test [3] it was 8.6%; in test [4], -9.4%; in test [5], 4.3%; in test [6] it was 3.55%.

Take `CCOC(=O)C(=O)c1c[nH]c2ccccc12`: the growth inhibition was -3.35% in test [1]; 2.45% in test [2]; -2.5% in test [3]; -12.1% in test [4]; 6.4% in test [5]; 10% in test [6].

`Cc1ccc(S(=O)(=O)OC(c2ccccc2)c2ccccc2)cc1`: the growth inhibition in test [1] was -7.05%; in test [2], -10.9%; in test [3], -0.4%; in test [4], -17.4%; in test [5] it was 0%; in test [6], -28.8%.

In the case of `CCCNC(=O)Oc1ccccc1C(N)=O`, the growth inhibition in test [1] is -3.35%; in test [2] it was -20.1%; in test [3], -4.4%; in test [4], -44%; in test [5] it was 8%; in test [6], -5.75%.

In the case of `C[C@@H]1C(=O)OCC2=C3C[C@@H](CC[C@@]3(C)C=CC2=O)[C@H](C)C(=O)OCC2=C3C[C@H]1CC[C@@]3(C)C=CC2=O`, the growth inhibition in test [1] was 4.3%; in test [2], -3.7%; in test [3], -1.35%; in test [4], 15.7%; in test [5], 1.7%; in test [6] it was 20.8%.

Take `COC(=O)C12c3ccccc3C(c3ccccc31)c1c(N=O)ccc(NO)c12`: the growth inhibition in test [1] was 99.2% (active); in test [2] it was 99.3% (active); in test [3] it was 99.1% (active); in test [4], 98.7% (active); in test [5], 99% (active); in test [6], 99% (active).

With `O=C1/C(=C2\CCc3ccccc32)Cc2ccccc21`, the growth inhibition in test [1] was 14.1%; in test [2], 5.65%; in test [3], -4.2%; in test [4], -1.7%; in test [5], 34.6%; in test [6], 8.15%.

As for `Oc1cccc2c(NC(=S)Nc3ccccc3)cccc12`, the growth inhibition in test [1] was 37.2%; in test [2], 22.8%; in test [3] it was 18.2%; in test [4], 15.5%; in test [5] it was 39.5%; in test [6], 32.9%.

Regarding `CCCCCCC(C)NCC(=O)Nc1ccccc1C` (stereo not given), the growth inhibition in test [1] was -2.7%; in test [2], 14.2%; in test [3], 25.6%; in test [4], -44.7%; in test [5], 59.7%; in test [6], 30.6%.

In the case of `CC1C(O)=C(O)c2ccccc2N1O` (stereo not given), the growth inhibition in test [1] is -9.15%; in test [2] it was -11.1%; in test [3] it was -8.6%; in test [4], 12.5%; in test [5] it was -6.25%; in test [6], -10.7%.

`C=C(C)c1nc(C#N)c(N)o1`: the growth inhibition in test [1] was 33%; in test [2], 5.6%; in test [3], -13.4%; in test [4], 4.5%; in test [5], -37.8%; in test [6] it was -33.4%.

Consider `O=C(O)CN(CCCCN(CC(=O)O)CC(=O)O)CC(=O)O`, for which the growth inhibition in test [1] is -6.8%; in test [2], -15.8%; in test [3], 9.3%; in test [4] it was -66.5%; in test [5], 16.4%; in test [6], -21.2%.

`O=C(O)c1ccccc1C(=O)NCc1ccc(Cl)cc1Cl`: the growth inhibition in test [1] was -3.75%; in test [2], 22.6%; in test [3], 21.4%; in test [4] it was -7.3%; in test [5], 19.9%; in test [6], 38.8%.

Regarding `N#CC(=O)Nc1ccc(F)cc1`, the growth inhibition in test [1] is -58.3%; in test [2], -2.35%; in test [3], -6.15%; in test [4], -8%; in test [5], 1.9%; in test [6] it was 3.2%.

With `CC(=O)Nc1ccc(Nc2nc(=O)[nH]c(=O)[nH]2)cc1`, the growth inhibition in test [1] is -3.2%; in test [2], -12.6%; in test [3] it was 13.1%; in test [4] it was -0.55%; in test [5], -1.6%; in test [6], -32.6%.

For the compound `O=C1CN(CCN2CCCCC2)CC(=O)N2CCCCN12`, the growth inhibition was -32% in test [1]; -7.15% in test [2]; -8.65% in test [3]; 9.2% in test [4]; -5.75% in test [5]; -10.8% in test [6].

As to `COc1ccc(C2=Nc3cccc4c3N(CCC4)C2c2ccc(OC)cc2)cc1` (stereo not given), the growth inhibition in test [1] was 0.45%; in test [2] it was 2.45%; in test [3], 3%; in test [4], 7.6%; in test [5], -2.95%; in test [6], 4.8%.

For `C/C=C(/C)C(=O)OC1CC(C)=CC(OC(=O)/C(C)=C\C)[C@]2(C)C1[C@](O)(C(C)C)C[C@H]2OC(C)=O` (stereo not given in full), the growth inhibition was 41% in test [1]; 20.6% in test [2]; 28.2% in test [3]; 30.2% in test [4]; 24.9% in test [5]; 49.4% in test [6].

As for `C/C(=N\NS(=O)(=O)c1ccc(C)cc1)P(=O)(O)O`, the growth inhibition is -6.85% in test [1]; -13.4% in test [2]; -24.7% in test [3]; 8.1% in test [4]; -16.1% in test [5]; 22.6% in test [6].

With `CCCCCCCCCCCCCCCCNc1nc(=O)n(C2CC(O)C(COP(=O)(O)OC3CC(n4cc(F)c(=O)[nH]c4=O)OC3CO)O2)cc1F` (stereo not given), the growth inhibition is -2.05% in test [1]; -6.05% in test [2]; -25.9% in test [3]; 0.95% in test [4]; -42.6% in test [5]; -31.6% in test [6].

Regarding `O=C1CC2C(=O)N(Cc3ccccc3)C1C(S(=O)(=O)c1ccccc1)C2S(=O)(=O)c1ccccc1` (stereo not given), the growth inhibition in test [1] was 10.4%; in test [2], 9.4%; in test [3], 2.75%; in test [4], 26.9%; in test [5] it was -8.7%; in test [6] it was 23.9%.

In the case of `CC1(O)CCC(O)CC1CC[N+](C)(C)[O-]` (stereo not given), the growth inhibition in test [1] is 7.35%; in test [2] it was 1.3%; in test [3] it was 8.8%; in test [4], 4.75%; in test [5] it was 3.3%; in test [6], 5.55%.

Regarding `O=C(c1ccccc1)C1Nc2ccccc2CO1` (stereo not given), the growth inhibition in test [1] is -5%; in test [2], -13.3%; in test [3] it was -13.5%; in test [4], -23.4%; in test [5], -1.6%; in test [6] it was 28.9%.

Regarding `Fc1ccc(C2SCc3nc4ccccc4n32)cc1F` (stereo not given), the growth inhibition was -49.9% in test [1]; -1.3% in test [2]; 24.3% in test [3]; 1.25% in test [4]; -13.8% in test [5]; 18.6% in test [6].

With `O=NNc1ccc(SSc2ccc(NN=O)cc2)cc1`, the growth inhibition in test [1] was 39.8%; in test [2], 9.5%; in test [3], 22.9%; in test [4], 44.9%; in test [5], 8.05%; in test [6] it was 31.1%.

On to `COc1cc2c3c(c1)[nH]c(=S)n3C(=O)C(c1ccccc1)S2` (stereo not given), for which the growth inhibition in test [1] is -32.5%; in test [2] it was 5.8%; in test [3], -3.5%; in test [4], 40.6%; in test [5], 10.1%; in test [6] it was -27.8%.

For `C[C@]12CC[C@@H]3c4ccc(OCCCO)c([N+](=O)[O-])c4CC[C@H]3[C@@H]1CCC2=O`, the growth inhibition in test [1] is 16.3%; in test [2], 6.8%; in test [3], 17.7%; in test [4], 12.4%; in test [5], -0.5%; in test [6] it was 16%.

Take `CN(C)c1ccc(/C=N/NC(=O)c2ccccc2NC(=O)c2ccc(Cl)cc2)c(Cl)c1`: the growth inhibition in test [1] was 1.4%; in test [2] it was 0.45%; in test [3] it was 19.9%; in test [4], -6.3%; in test [5], -6.1%; in test [6], 0.5%.

The values are drawn from PubChem BioAssay (NCI).
